# Measurements from PubChem BioAssay (NCATS).
# Inconclusive results are not listed. Where a call stands in place of a potency, no number is given. Active and inactive are the calls of the source. Unless noted, calls follow the shape of the full dose curve.
# Legend:
# [1] = Primary qHTS for inhibitors of SARS-S pseudo-typed particle cell entry (AID 1479145); conditions: outcome: dose series up to 57.1 µM unless noted; also: nearly all actives have a fitted effect of over 45% in size
# [2] = Primary qHTS for Huh7 cytotoxicity: counterscreen for inhibitors of MERS-S pseudotyped particle cell entry (AID 1479147); conditions: outcome: dose series up to 57.1 µM unless noted
# [3] = Primary qHTS for inhibitors of MERS-S pseudo-typed particle cell entry (AID 1479149); conditions: outcome: dose series up to 57.1 µM unless noted; also: nearly all actives have a fitted effect of over 60% in size
# [4] = Primary qHTS for Vero E6 cytotoxicity: counterscreen for inhibitors of SARS-S pseudo-typed particle cell entry (AID 1479150); conditions: outcome: dose series up to 57.1 µM unless noted
# [5] = Cytotoxicity counterscreen for inhibitors of SARS-CoV-2 cell entry (AID 1645845); conditions: outcome: dose series up to 57.1 µM unless noted; also: nearly all actives have a fitted effect of over 50% in size
# Summary of the method: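 48 h compound treatment (after 1 h preincubation), HEK293-ACE2 cells, 37 C/5% CO2; ATP luminescence endpoint; normalized to cell wells and media blanks.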
# [6] = Primary qHTS to identify inhibitors of SARS-CoV-2 cell entry (AID 1645846); conditions: SARS-CoV-2 pseudovirus cell entry assay, luminescence; activity change, negative = inhibition: at 57.1 µM (top of the series) unless noted; also: nearly all actives have a fitted effect of over 45% in size
# Summary of the method: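 HEK293-ACE2 (Expi293F, stable hACE2), 1500 cells/well, o/n 37C; cpd 23 nL pin, 1 h; MLV-PP w/ SARS-CoV-2-S (Wuhan-Hu-1, Δ19 C-term); 48 h 37C; Bright-Glo luminescence; normalized vs S-PP and bald PP.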
# [7] = biological target: Nuclear receptor subfamily 1 group I member 3 (Homo sapiens) (UniProt Q14994); test: Primary qHTS for antagonist of constitutive androstane receptor (CAR) against the NCATS DSHEA and TCM libraries (AID 1794836; active = well fitted curve in the direction sought with a large enough effect; an effect the other way counts as inactive or inconclusive;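 also: HepG2 cells stably expressing hCAR with CYP2B6 luciferase reporter stimulated by CITCO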)
# Nuclear receptor subfamily 1 group I member 3 (Homo sapiens), sequence (Q14994 whole entry, looked up): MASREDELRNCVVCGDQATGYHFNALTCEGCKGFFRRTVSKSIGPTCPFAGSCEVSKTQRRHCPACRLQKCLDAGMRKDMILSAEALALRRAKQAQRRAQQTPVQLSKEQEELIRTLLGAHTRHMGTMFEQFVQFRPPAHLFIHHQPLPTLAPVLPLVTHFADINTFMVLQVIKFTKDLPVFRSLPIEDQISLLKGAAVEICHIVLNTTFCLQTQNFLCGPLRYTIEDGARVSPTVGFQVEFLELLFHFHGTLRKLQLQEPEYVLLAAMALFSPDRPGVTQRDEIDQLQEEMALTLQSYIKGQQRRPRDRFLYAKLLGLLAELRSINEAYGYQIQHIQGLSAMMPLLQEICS
# Summary of the method: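 Antagonist mode: CAR reporter luminescence (ONE-Glo) in HepG2-CYP2B6-hCAR cells stimulated with 48 uM CITCO (final) over 24 h at 37 C, compounds titrated; viability read first by CellTiter-Fluor fluorescence.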
# [8] = KB-8-5-11 P-gp reporter qHTS against the NCATS DSHEA and TCM libraries (AID 1919977; active = well fitted curve in the direction sought with a large enough effect; an effect the other way counts as inactive or inconclusive)
# Summary of the method: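 CellTiter-Glo luminescence after ~72 h exposure at 37C gave viability of KB-8-5-11 cells, the P-gp-overexpressing subline. Substances were titrated; colchicine was omitted from assay medium.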
# [9] = biological target: Peroxisome proliferator-activated receptor delta (Homo sapiens) (UniProt Q03181); test: qHTS assay for small molecule agonists of peroxisome proliferator-activated receptor delta signaling (AID 588534)
# Peroxisome proliferator-activated receptor delta (Homo sapiens), sequence (Q03181 whole entry, looked up): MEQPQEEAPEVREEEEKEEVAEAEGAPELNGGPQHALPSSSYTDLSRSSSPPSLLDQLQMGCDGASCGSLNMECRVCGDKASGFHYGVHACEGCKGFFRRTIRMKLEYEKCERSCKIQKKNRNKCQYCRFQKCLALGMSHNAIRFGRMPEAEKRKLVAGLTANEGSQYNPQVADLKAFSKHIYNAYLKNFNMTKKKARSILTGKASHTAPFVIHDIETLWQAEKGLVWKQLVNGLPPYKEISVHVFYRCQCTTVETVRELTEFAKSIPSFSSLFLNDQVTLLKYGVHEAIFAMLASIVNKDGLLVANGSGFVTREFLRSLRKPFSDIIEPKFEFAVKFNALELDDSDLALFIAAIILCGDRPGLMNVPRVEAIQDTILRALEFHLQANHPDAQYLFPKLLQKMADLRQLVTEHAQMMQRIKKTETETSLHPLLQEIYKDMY
# Summary of the method: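 Reporter cells were plated and held 5 hrs at 37 C before compounds were added. After 18 hrs at 37 C, CCF4 dye was loaded for 2 hrs at RT and fluorescence measured.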
# [10] = biological target: Glutathione peroxidase 1 (Homo sapiens) (UniProt P07203); test: Primary qHTS Assay for Inhibitors of Recombinant Selenoprotein Glutathione Peroxidase 1 (GPX1) (AID 1845191; active = well fitted curve in the direction sought with a large enough effect; an effect the other way counts as inactive or inconclusive; also: nearly all actives have a fitted effect of over 65% in size)
# Glutathione peroxidase 1 (Homo sapiens), sequence (P07203 whole entry, looked up): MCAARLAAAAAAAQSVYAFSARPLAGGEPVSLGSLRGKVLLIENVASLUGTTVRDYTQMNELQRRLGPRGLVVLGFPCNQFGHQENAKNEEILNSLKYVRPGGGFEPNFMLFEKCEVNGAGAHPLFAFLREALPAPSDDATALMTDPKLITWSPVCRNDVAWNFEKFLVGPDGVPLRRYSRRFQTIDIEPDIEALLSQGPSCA
# Summary of the method: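 10 nM GPX1 + cpd, 30 min RT; start w/ 1 mM GSH, 0.5 mM cumene hydroperoxide, 0.5 mM NADPH, 100 nM GR, 0.01% BSA; buffer 50 mM Tris-HCl pH 7.5, 2 mM EDTA, 150 mM NaCl; Fl 340/450, 0 & 15 min.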
# [11] = biological target: Phospholipid hydroperoxide glutathione peroxidase GPX4 (Homo sapiens) (UniProt P36969); test: Primary qHTS Assay for Inhibitors of Recombinant Selenoprotein Glutathione Peroxidase 4 (GPX4) (AID 1845192; active = well fitted curve in the direction sought with a large enough effect; an effect the other way counts as inactive or inconclusive; also: nearly all actives have a fitted effect of over 65% in size)
# Phospholipid hydroperoxide glutathione peroxidase GPX4 (Homo sapiens), sequence (P36969 whole entry, looked up): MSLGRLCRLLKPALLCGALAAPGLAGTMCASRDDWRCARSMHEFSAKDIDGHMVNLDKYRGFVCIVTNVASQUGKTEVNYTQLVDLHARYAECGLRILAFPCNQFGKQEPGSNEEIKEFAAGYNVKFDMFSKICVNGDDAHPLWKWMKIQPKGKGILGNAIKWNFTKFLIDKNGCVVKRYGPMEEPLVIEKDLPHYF
# Summary of the method: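 NADPH consumption, followed by fluorescence at 340/450 nm between 0 and 15 min, reports GPX4 activity via coupled glutathione reductase (100 nM). Enzyme 200 nM was pre-exposed to compound 30 min; 0.5 mM cumene hydroperoxide and 1 mM GSH served as substrates.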
# [12] = biological target: Thyroid hormone receptor beta (Homo sapiens) (UniProt P10828); test: qHTS assay for small molecule agonists of thyroid hormone receptor beta signaling (AID 588545)
# Thyroid hormone receptor beta (Homo sapiens), sequence (P10828 whole entry, looked up): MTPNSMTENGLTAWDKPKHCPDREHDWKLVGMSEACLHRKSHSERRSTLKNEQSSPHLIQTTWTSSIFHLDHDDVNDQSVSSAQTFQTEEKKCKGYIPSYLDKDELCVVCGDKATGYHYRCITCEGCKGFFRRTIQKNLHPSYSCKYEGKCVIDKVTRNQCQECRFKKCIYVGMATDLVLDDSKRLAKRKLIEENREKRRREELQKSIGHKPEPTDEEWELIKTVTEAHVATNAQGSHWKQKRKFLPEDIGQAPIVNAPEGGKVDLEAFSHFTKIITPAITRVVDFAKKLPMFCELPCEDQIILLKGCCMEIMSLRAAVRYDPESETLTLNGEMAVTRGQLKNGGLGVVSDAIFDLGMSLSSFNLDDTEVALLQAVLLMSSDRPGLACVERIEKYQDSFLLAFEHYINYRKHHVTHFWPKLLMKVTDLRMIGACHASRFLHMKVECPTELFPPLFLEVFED
# Summary of the method: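 TR-UAS-bla GripTite HEK 293 cells (2500/well, medium with 2% charcoal/dextran FBS) were treated in agonist mode for 18 h at 37 C, titrated. Beta-lactamase was read by CCF4 ratio after 2 h; normalized to 10 nM T3 (100%) and DMSO, Hill-fitted for EC50 and efficacy.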
# [13] = qHTS assay for small molecule agonists of the antioxidant response element (ARE) signaling pathway (AID 651741; active = well fitted activation curve with a large enough effect in the signal ratio; the % refers to the signal ratio)
# Summary of the method: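 Seeding 2,000 ARE-bla HepG2 cells per well preceded a 5 h incubation at 37 C/5% CO2 and a 16 h compound exposure at 37 C. Beta-lactamase reporter activity was then quantified by fluorescence after 2 h with LiveBLAzer B/G FRET substrate.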
smiles,measurement,setting,value
O=C([O-])C[O-].[Pt+2],Potency,[1],inactive
same,Potency,[2],inactive
same,Potency,[3],inactive
same,Potency,[4],inactive
same,Potency,[5],inactive
same,Potency,[6],inactive
same,"activity change, negative = inhibition",[6],-22.9% [at 27.1 µM]
NC(=O)OCC(O)COc1ccc(Cl)cc1 (stereo unspecified),Potency,[1],inactive
same,Potency,[2],inactive
same,Potency,[3],inactive
same,Potency,[4],inactive
same,Potency,[5],inactive
same,Potency,[6],inactive
Nc1c(Br)cc(Br)cc1CNC1CCC(O)CC1 (stereo unspecified),Potency,[1],inactive
same,Potency,[2],inactive
same,Potency,[3],inactive
same,Potency,[4],inactive
same,Potency,[5],inactive
same,"activity change, negative = inhibition",[6],-18.6%
COCC1=C(C(=O)O)N2C(=O)[C@@H](NC(=O)/C(=N\OC)c3csc(N)n3)[C@H]2SC1,Potency,[1],inactive
same,Potency,[2],inactive
same,Potency,[3],inactive
same,Potency,[4],inactive
same,Potency,[5],inactive
same,"activity change, negative = inhibition",[6],-16.5%
C[C@]12CCC3c4ccc(OS(=O)(=O)O)cc4CCC3C1CCC2=O (stereo partly specified),Potency,[1],inactive
same,Potency,[2],inactive
same,Potency,[3],inactive
same,Potency,[4],inactive
same,Potency,[5],inactive
same,"activity change, negative = inhibition",[6],-13.1%
CC(=O)OC1CCC2(C)C(=CCC3C2CCC2(C)C(c4cccnc4)=CCC32)C1 (stereo unspecified),Potency,[1],inactive
same,Potency,[2],inactive
same,Potency,[3],inactive
same,Potency,[4],inactive
same,Potency,[5],inactive
same,"activity change, negative = inhibition",[6],-20%
CC(=O)OC1CC2CCC1(C)C2(C)C (stereo unspecified),Potency,[1],inactive
same,Potency,[2],inactive
same,Potency,[3],inactive
same,Potency,[4],inactive
same,Potency,[5],inactive
same,"activity change, negative = inhibition",[6],-37.9%
same,Potency,[7],inactive
same,Potency,[8],inactive
CN[C@@H]1[C@H](O[C@H]2[C@H](O[C@@H]3[C@@H](O)[C@H](O)[C@@H](N=C(N)N)[C@H](O)[C@H]3N=C(N)N)O[C@@H](C)[C@]2(O)C=O)O[C@@H](CO)[C@H](O)[C@H]1O,"activity change, negative = inhibition",[1],-20.2% [at 11.4 µM] (inactive)
same,"activity change, negative = cytotoxicity",[2],-3.3% [at 11.4 µM] (inactive)
same,outcome,[3],inactive [at 11.4 µM]
same,"activity change, negative = cytotoxicity",[4],-2.76% [at 11.4 µM] (inactive)
same,Potency,[5],inactive
same,Potency,[6],inactive
same,"activity change, negative = inhibition",[6],-18.7% [at 11.3 µM]
CC[C@H]1OC(=O)C[C@@H](O)[C@H](C)[C@@H](O[C@@H]2O[C@H](C)[C@@H](O[C@H]3C[C@@](C)(O)[C@@H](O)[C@H](C)O3)[C@H](N(C)C)[C@H]2O)[C@@H](CC=O)C[C@@H](C)C(=O)/C=C/C(C)=C/[C@@H]1CO[C@@H]1O[C@H](C)[C@@H](O)[C@@H](OC)[C@H]1OC,Potency,[1],inactive
same,Potency,[2],inactive
same,Potency,[3],inactive
same,Potency,[4],inactive
same,Potency,[5],inactive
same,Potency,[6],inactive
C/C=C(/C)C(=O)O[C@H]1C(C)=CC23C(=O)C(C=C(CO)[C@@H](O)[C@]12O)[C@H]1[C@@H](C[C@H]3C)C1(C)C (stereo partly specified),Potency,[1],inactive
same,Potency,[2],inactive
same,Potency,[3],inactive
same,Potency,[4],inactive
same,Potency,[5],inactive
same,Potency,[6],inactive
CCC(=O)O[C@]1(C(=O)COC(C)=O)CC[C@H]2[C@@H]3CCC4=CC(=O)CC[C@]4(C)[C@H]3[C@@H](O)C[C@@]21C,Potency,[1],inactive
same,Potency,[2],inactive
same,Potency,[3],inactive
same,Potency,[4],inactive
same,Potency,[5],inactive
same,"activity change, negative = inhibition",[6],-0.634%
C/C=C/C=C/C(=O)O,outcome,[9],inactive
same,Potency,[1],inactive
same,Potency,[2],inactive
same,Potency,[3],inactive
same,Potency,[4],inactive
same,Potency,[5],inactive
same,Potency,[6],inactive
CC1(C)S[C@@H]2[C@H](N)C(=O)N2[C@@H]1C(=O)O,outcome,[1],inactive [at 5.34 µM]
same,outcome,[2],inactive [at 5.34 µM]
same,outcome,[3],inactive [at 5.34 µM]
same,outcome,[4],inactive [at 5.34 µM]
same,outcome,[5],inactive [at 5.25 µM]
same,outcome,[6],inactive [at 5.25 µM]
same,"activity, negative = inhibition",[10],1.27% [at 4.49 µM] (inactive)
same,outcome,[11],inactive [at 4.52 µM]
CC(=O)[C@@]1(O)CC[C@H]2[C@@H]3CCC4=CC(=O)CC[C@@H]4[C@H]3CC[C@@]21C,Potency,[1],inactive
same,Potency,[2],inactive
same,Potency,[3],inactive
same,Potency,[4],inactive
same,Potency,[5],inactive
same,"activity change, negative = inhibition",[6],-22.5%
same,Potency,[10],inactive
same,Potency,[11],inactive
CCN(C)C(C)C(O)c1ccccc1 (stereo unspecified),Potency,[1],inactive
same,Potency,[2],inactive
same,Potency,[3],inactive
same,Potency,[4],inactive
same,Potency,[5],inactive
same,"activity change, negative = inhibition",[6],-6%
same,Potency,[10],inactive
same,Potency,[11],inactive
Fc1cccc(Br)c1NC1=NCCN1,Potency,[1],inactive
same,Potency,[2],inactive
same,Potency,[3],inactive
same,Potency,[4],inactive
same,Potency,[5],inactive
same,Potency,[10],inactive
same,Potency,[11],inactive
C=Cc1ccccc1,outcome,[9],inactive
same,outcome,[12],inactive
same,Potency,[13],inactive
same,Potency,[1],inactive
same,Potency,[2],inactive
same,Potency,[3],inactive
same,Potency,[4],inactive
same,Potency,[5],inactive
same,"activity change, negative = inhibition",[6],-16.9%
COC(=O)c1ccccc1O,outcome,[9],inactive
same,Potency,[1],inactive
same,Potency,[2],inactive
same,Potency,[3],inactive
same,Potency,[4],inactive
same,Potency,[5],inactive
same,"activity change, negative = inhibition",[6],3.44%
CCC[C@@H]1CC(=O)N([C@@H](CC)C(N)=O)C1,Potency,[1],inactive
same,Potency,[2],inactive
same,Potency,[3],inactive
same,Potency,[4],inactive
same,Potency,[5],inactive
same,Potency,[10],inactive
same,Potency,[11],inactive
